# Activity calls are given as the source filed them.
# Assays:
# Albumin (Bos taurus) = Albumin (Bos taurus) (UniProt P02769); assay: compounds binding labelled BSA control protein – biochemical, small-molecule microarray, Alexa647 label, 635/667 nm fluorescence, artefact control for SMM control protein annotation, profiling panel (AID 1118); settings: BSA-A647 binding, fluorescence 635 nm, higher = more signal;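 also: score merges 667 nm emission intensity and signal-to-noise per printed compound spot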
# [1] = probe aXIP binding to arrayed compounds – biochemical, NeuroSMM set, 635/667 nm fluorescence, primary screen (AID 1119); settings: small-molecule microarray, higher = more signal, called active from +8 up or from −8 down;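 also: probe is the protein aXip251-270 applied at 1 µg/mL to compound-printed slides; binding of probe to printed compounds measured as 667 nm fluorescence plus signal to noise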
# [2] = probe aNOTCH3 binding on compound microarray – biochemical, small-molecule microarray, 635/667 nm fluorescence, primary screen (AID 1120); settings: higher = more signal;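 also: probe is a biotin-tagged antibody raised against NOTCH3 rather than NOTCH3 protein; score merges spot fluorescence near 667 nm with spot signal to noise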
# [3] = probe aNOTCH2 binding on compound microarray – biochemical, small-molecule microarray, 635/667 nm fluorescence, primary screen (AID 1121); settings: higher = more signal;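 also: score merges feature fluorescence read at 667 nm with its signal to noise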
# [4] = biological target: Carbonic anhydrase 2 (Homo sapiens) (UniProt P00918); assay: compounds binding carbonic anhydrase 2 – biochemical, small-molecule microarray, Alexa647-labelled CAII, profiling panel (AID 1122); settings: CAII-A647 binding fluorescence, higher = more signal
# [5] = COS7 lysate on small-molecule microarray, probe aHis, 635 nm (AID 1123); settings: COS7 cell lysate, fluorescence, higher = more signal;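 also: z-score combines 667nm fluorescence intensity with signal-to-noise per printed compound spot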
# [6] = probe aLAP1 signal on lysate-treated microarray – cell lysate, small-molecule microarray, COS7 lysate, primary screen (AID 1124); settings: probe aLAP1, fluorescence, higher = more signal;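 also: lysate comes from COS7 cells expressing LAP1 and is applied at 0.3 µg/mL; score merges spot fluorescence near 667 nm with signal-to-noise over triplicate slides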
# Sam68 (KHDRBS1) = assay: compounds binding KHDRBS1 protein – biochemical, small-molecule microarray, 635 nm fluorescence, primary screen (AID 1125); settings: higher = more signal;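 also: score merges 667 nm channel intensity with signal to noise over triplicate slides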
# [7] = test system: Chordin-like protein 2 (CHRDL2); assay: compounds binding chordin-like 2 – biochemical, small-molecule microarray, 635 nm fluorescence, primary screen (AID 1126); settings: fluorescence 635 nm, higher = more signal;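 also: printed compound slides probed with Chrdl2 protein at 4 µg/mL for 1 h at 4 C; score merges 667 nm emission intensity with signal to noise over three replicate slides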
# [8] = biological target: Concanavalin-A (Canavalia ensiformis) (UniProt P02866); assay: compounds binding concanavalin A lectin – biochemical, small-molecule microarray, Alexa647 label, 635 nm, artefact control for SMM control protein annotation, primary screen (AID 1127); settings: ConA-A647 binding fluorescence, higher = more signal;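 also: z combines 667 nm emission intensity with signal-to-noise across three replicate slides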
# Sequence of Concanavalin-A (Canavalia ensiformis) (P02866 whole entry, looked up): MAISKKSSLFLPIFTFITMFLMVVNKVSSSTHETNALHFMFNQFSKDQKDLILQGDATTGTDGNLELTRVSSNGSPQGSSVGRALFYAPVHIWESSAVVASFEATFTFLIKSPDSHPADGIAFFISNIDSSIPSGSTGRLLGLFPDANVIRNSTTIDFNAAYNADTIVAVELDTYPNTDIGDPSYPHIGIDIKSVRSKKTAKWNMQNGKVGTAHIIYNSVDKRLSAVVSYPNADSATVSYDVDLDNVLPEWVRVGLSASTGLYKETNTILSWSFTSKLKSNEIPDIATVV
# Sequence of Albumin (Bos taurus) (P02769 whole entry, looked up): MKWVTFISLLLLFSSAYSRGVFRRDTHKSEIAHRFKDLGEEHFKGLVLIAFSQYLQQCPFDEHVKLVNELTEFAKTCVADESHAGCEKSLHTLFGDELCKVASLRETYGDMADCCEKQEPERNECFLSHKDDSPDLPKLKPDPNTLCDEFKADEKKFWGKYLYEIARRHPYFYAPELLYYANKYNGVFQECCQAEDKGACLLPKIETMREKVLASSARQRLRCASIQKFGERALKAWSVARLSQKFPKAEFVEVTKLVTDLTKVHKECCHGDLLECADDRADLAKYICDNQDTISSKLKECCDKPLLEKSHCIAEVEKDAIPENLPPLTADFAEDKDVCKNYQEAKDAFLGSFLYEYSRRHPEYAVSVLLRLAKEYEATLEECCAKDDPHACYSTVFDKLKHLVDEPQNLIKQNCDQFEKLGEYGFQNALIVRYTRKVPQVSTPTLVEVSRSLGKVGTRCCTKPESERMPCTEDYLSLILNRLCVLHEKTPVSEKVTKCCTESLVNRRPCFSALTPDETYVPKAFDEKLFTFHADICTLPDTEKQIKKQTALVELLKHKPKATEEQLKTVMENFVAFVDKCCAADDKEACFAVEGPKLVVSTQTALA
Compound,composite z-score (Albumin (Bos taurus)),composite Z-score [1],composite z-score [2],composite z-score [3],composite z-score [4],composite z-score [5],composite z-score [6],composite z-score (Sam68 (KHDRBS1)),composite z-score [7],composite z-score [8]
CC(C)[C@H](NC(=O)OC(C)(C)C)[C@@H](O)CC(=O)OC(C)(C)C,-0.493,0.0831 (inactive),-0.235,-0.144,-0.602,-0.361,-0.202,-1.73,-0.646,-0.744
CC(=O)OC[C@H]1O[C@H](CCON=C[C@@H](C)[C@H](OCc2ccccc2)C(C)C)C=C[C@@H]1OC(C)=O,0.0841,-0.313 (inactive),0.214,-0.0716,-0.249,-0.039,0.148,0.997,0.755,0.0066
CCOC(=O)CCN1C(=O)[C@H]2[C@H]3[C@H](O)[C@H](O)CC(=NOC[C@@H](O)COCc4ccco4)[C@@H]3CC[C@H]2C1=O,0.723,-0.244 (inactive),-0.0932,-0.124,0.214,0.171,0.256,0.0665,0.457,0.318
COCCCNC(=O)[C@]1(Cc2ccccc2)N=C(c2ccc(OCCCO)cc2)O[C@@H]1c1ccccc1,0.998,0.12 (inactive),0.108,0.0745,0.726,3.09,0.401,1.31,-0.547,1.02
CCc1cc2c(nc1CC)CCN(CCC(C)=NO[C@@H](C)c1cc(-c3c(C)cc(C)cc3C)no1)C2,0.417,-0.128 (inactive),-0.146,-0.0649,-0.195,0.778,-0.126,0.353,-0.121,0.765
Cc1ccc(C2CC=C(C(=O)O)CN2S(=O)(=O)c2ccc(C)cc2)cc1 (stereo not given),0.921,-0.326 (inactive),0.0203,-0.0567,0.78,0.93,0.953,1.32,0.193,1.12
CCCCCN1CC=CC23O[C@@H]4C=CCOC(=O)[C@@H]4[C@H]2C(=O)N(CCCCCCO)[C@@H]3C1=O (stereo not given in full),0.798,0.401 (inactive),-0.306,-0.0811,0.81,0.629,0.902,-0.662,-1.21,-0.367
CCOC(=O)C[C@H]1[C@H](OC(=O)c2ccc(C(=O)c3ccccc3)cc2)[C@@H](NC(=O)c2ccc(-c3ccccc3)cc2)c2cc(OCCCO)ccc2N1C(=O)c1ccc2ccccc2n1,0.0279,0.228 (inactive),0.0084,-0.101,0.0886,0.71,-0.142,1.31,0.611,0.844
CC(C)N1CC=CC23O[C@@H]4C=CCCOC(=O)C4[C@H]2C(=O)N(CCCCCCO)[C@@H]3C1=O (stereo not given in full),-0.176,0.0157 (inactive),-0.193,0.109,0.439,-0.425,0.753,-0.952,-1.71,-0.428
O=C1C[C@@H](O)[C@@H](O)[C@@H]2[C@@H]3C(=O)N(C4CCCCC4)C(=O)[C@@H]3CC[C@H]12,0.258,-0.236 (inactive),0.0208,-0.0761,0.168,0.323,-0.505,0.742,0.325,0.564
O=C(NN=C1C[C@@H](O)[C@@H](O)[C@@H]2[C@@H]3C(=O)N(c4cccc(Oc5ccccc5)c4)C(=O)[C@@H]3CC[C@H]12)OCc1ccccc1,0.724,-0.558 (inactive),-0.0204,-0.204,-0.0039,1.82,0.122,-0.406,0.0071,0.186
CCCNC(=O)OC[C@H]1O[C@H](CCON=C2[C@H]3CCn4c(=O)n(-c5ccccc5)c(=O)n4[C@H]3[C@H](O)[C@@H]3O[C@H]23)C=C[C@@H]1Oc1ccc(OC)cc1,0.704,2.63 (inactive),-0.0377,-0.0444,0.167,0.73,0.587,0.522,0.318,0.216
O=C1[C@H]2[C@H]3[C@H](O)[C@H](O)CC(=NO[C@@H]4O[C@H](CO)[C@@H](O)[C@H](O)[C@H]4O)[C@@H]3CC[C@H]2C(=O)N1Cc1ccc2c(c1)OCO2,-0.037,0.484 (inactive),-0.004,-0.18,0.376,0.542,-0.211,0.907,0.538,0.211
CC(C)C[C@@H]1NC(=O)[C@H]2C[C@@H](C(=O)O)[C@@H](c3ccc(O)cc3)N2C1=O,0.111,-0.2 (inactive),-0.0311,-0.0586,0.419,0.666,-0.79,0.62,0.51,0.684
CCOC(=O)NN=C1C[C@@H](O)[C@@H](O)[C@@H]2[C@@H]3C(=O)N(CC)C(=O)[C@@H]3CC[C@@H]12,0.338,0.112 (inactive),-0.0864,-0.125,0.735,0.472,-0.0313,0.976,0.0151,0.481
O=C1CCCC2OC12C(O)CCc1ccccc1 (stereo not given),-0.0592,0.319 (inactive),-0.0581,-0.185,-0.22,-0.324,-0.2,0.17,0.594,0.594
CCOC(=O)NN=C1C[C@@H](O)[C@@H](O)[C@@H]2[C@@H]3C(=O)N(C[C@@H]4CCCO4)C(=O)[C@@H]3CC[C@@H]12,0.16,-0.354 (inactive),0.0927,-0.166,0.0815,0.361,0.649,0.339,0.0214,0.437

Compound,composite z-score (Albumin (Bos taurus)),composite Z-score [1],composite z-score [2],composite z-score [3],composite z-score [4],composite z-score [5],composite z-score [6],composite z-score (Sam68 (KHDRBS1)),composite z-score [7],composite z-score [8]
COC(=O)[C@H](C)NC(=O)CCC1CC(OC(=O)NCc2ccc3c(c2)OCO3)CC2(CCCC(COC(=O)NCCOc3ccccc3)O2)O1 (stereo not given in full),0.469,0.794 (inactive),0.14,-0.0889,0.356,0.508,0.114,1.3,0.344,0.906
O=C1[C@H]2[C@H]3[C@H](O)[C@H](O)CC(=NOCc4ccccc4)[C@@H]3CC[C@H]2C(=O)N1Cc1ccccc1,0.55,-0.119 (inactive),-0.0043,-0.14,0.251,-0.256,-0.355,0.598,0.417,-0.0677
C[C@H]1Cc2c(-c3ccccc3)nc3c(c2CO1)CN(CCOc1ccccc1)CC3,0.68,-0.2 (inactive),0.0667,-0.112,0.352,0.71,0.292,1.3,0.521,0.993
CCN1C(=O)[C@H]2[C@H]3[C@H](O)[C@H](O)CC(=NOCc4ccccc4)[C@H]3CC[C@H]2C1=O,-0.0796,0.0894 (inactive),0.0258,-0.041,0.336,0.452,0.491,-0.144,0.248,0.21
COCCCNC(=O)[C@]1(CCC(=O)OC(C)(C)C)N=C(c2ccc(OCCCO)cc2)O[C@@H]1c1ccccc1N=[N+]=[N-],0.913,0.201 (inactive),0.534,-0.092,0.725,3.09,0.0106,1.31,-0.18,1.17
COC(=O)[C@H]1COC(c2ccc(OCCCO)cc2)=N1,0.543,0.0182 (inactive),-0.16,-0.0942,0.523,2.38,0.984,-1.08,-0.0157,-0.588
O=C1c2ccccc2[C@@]2(Cc3ccccc3N(C3CC3)C2=O)[C@H](c2ccc(CO)cc2)N1Cc1ccccc1C(F)(F)F,-0.259,-0.174 (inactive),0.062,-0.0248,0.82,-0.0061,0.439,0.219,-0.338,-0.657
O=C1[C@H]2[C@H]3[C@H](O)[C@H](O)CC(=NOC[C@@H](O)COCc4ccco4)[C@H]3CC[C@H]2C(=O)N1c1cccc(Oc2ccccc2)c1,0.355,-0.705 (inactive),-0.304,-0.133,0.364,-0.607,0.137,-0.572,-0.573,-0.785
COC(=O)C1=C(C)N(Cc2ccccc2)[C@]23O[C@](C(=O)OC)(C(=O)N2[C@@H]1c1ccccc1)[C@H]1CCOC(=O)[C@H]13,0.735,0.493 (inactive),-0.0587,-0.131,0.0198,-0.12,0.21,-0.0775,0.702,0.0349
COc1cccc([C@H]2Oc3ccc(OC)cc3C(=NOC(C)CN3CCCc4nc(C)c(C)cc43)[C@@H]2O)c1 (stereo not given in full),-0.605,0.904 (inactive),0.119,-0.0527,0.431,0.298,0.532,1.14,0.414,-1.16
CCc1cc2c(nc1CC)CCN(CCC(C)=NOC(C)CN1CCCc3nc(C)c(C)cc31)C2 (stereo not given),0.263,1.74 (inactive),0.724,0.271,0.461,1.18,0.0412,1.29,0.726,0.952
COC(=O)CC1OC1[C@H](C)[C@@H](OC)C(C)C (stereo not given in full),-0.294,0.406 (inactive),-0.0647,-0.124,0.232,-0.64,0.229,-0.22,1.03,-0.321
CC(CCN1CCc2nc(-c3ccccc3)c(-c3ccccc3)cc2C1)=NO[C@H](C)c1cn([C@@H]2COC[C@H]2O)nn1,0.156,-0.0135 (inactive),0.0864,-0.117,-0.089,0.507,0.222,1.31,0.0957,-0.411
C#CCCCON=C1C[C@@H](O)[C@@H](O)[C@@H]2[C@@H]3C(=O)N(CCC(=O)OCC)C(=O)[C@@H]3CC[C@@H]12,0.674,-0.521 (inactive),0.0836,-0.0404,-0.0544,0.166,1.05,-0.349,0.715,-0.962
C=CCOC(=O)[C@H]1[C@@H]2C(=O)O[C@@H](c3ccccc3)[C@@H](c3ccccc3)N2[C@@H](c2ccc(OCCOC(=O)[C@H]3C[C@H]4C(=O)N5CCC[C@H]5C(=O)N4[C@H]3c3cccc(OCCO)c3)cc2)[C@]12C(=O)Nc1ccc(I)cc12,0.898,1.9 (inactive),1.36,0.554,0.879,3.06,1.25,1.29,1.24,1.23
O=C1[C@H]2[C@H]3[C@H](O)[C@H](O)CC(=NO[C@@H]4O[C@H](CO)[C@@H](O)[C@H](O)[C@H]4O)[C@@H]3CC[C@H]2C(=O)N1c1ccc(F)cc1F,0.241,-0.836 (inactive),-0.0612,-0.104,-0.0947,-0.0596,0,0.465,0.426,0.262
CC1CC/C=C\[C@H]2OC34C=CCN(C(C)C)C(=O)[C@H]3N(CCCO)C(=O)[C@@H]4C2C(=O)O1 (stereo not given in full),0.468,-1.03 (inactive),-0.0018,-0.0621,0.9,0.702,0.962,-0.499,-0.951,-1.74

# Reference: PubChem BioAssay
